Results published in PubChem BioAssay.
For some of these results: Potency and affinity values are given separately. Active and inactive are the calls of the source.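 The calls were made as follows, unless noted: active = primary screen inhibitor hit that blocks the TRPC4 channel at some tested dose, yielding a dose curve; inactive = the rest.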

Columns and labels:
[1] = tested on: TRPC4 beta (transient receptor potential cation channel C4), mouse; assay: activators of mouse TRPC4 channel, confirmation, cell-based, Fluo4 calcium, HEK293 TRPC4beta/mu-opioid, duplicates, 10 µM (AID 2426;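 active = fluorescence ratio normalized to control raised more than 50% in primary screen plus both repeat runs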); conditions: Fluo4 calcium fluorescence, at 10 µM; stronger effect = higher value
[2] = tested on: transient receptor potential cation channel C4 beta (TRPC4), mouse; assay: activators of mouse TRPC4 channel, confirmation, cell-based, second round, Fluo4, HEK293 TRPC4beta/mu-opioid, 1 µM (AID 2461;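 active = primary screen active and over 50% activation in each of two duplicate runs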); conditions: Fluo4 calcium fluorescence, at 1 µM; stronger effect = higher value
[3] = tested on: TRPC4 (transient receptor potential cation channel C4 beta), mouse; assay: positive allosteric modulators of mouse TRPC4, confirmation, cell-based, second round, Fluo-4, HEK293 TRPC4beta/mu-opioid, 1 µM (AID 2554;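 active = primary screen hit whose fluorescence ratio, in both repeats, exceeds the weak agonist control mean by 3 SD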); conditions: DAMGO EC20, Fluo-4 calcium flux, at 1 µM; stronger effect = higher value
[4] = tested on: TRPC4 beta (transient receptor potential cation channel C4), mouse; assay: positive allosteric modulators of mouse TRPC4, confirmation, cell-based, Fluo-4, HEK293 TRPC4beta/mu-opioid (AID 2555;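 active = primary screen hit whose calcium fluorescence ratio, in both repeats, exceeds the weak agonist control mean by 3 SD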); conditions: DAMGO EC20, Fluo-4 calcium flux, at 10 µM; stronger effect = higher value
[5] = target: Short transient receptor potential channel 4 (Mus musculus) (UniProt Q9QUQ5); assay: inhibitors of mouse TRPC4 channel, confirmation, cell-based, Fluo4, HEK293 TRPC4beta/mu-opioid (AID 2636;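 active = calcium signal cut by more than 3 SD below the full-agonist control yet still positive, in both repeats and the earlier primary screen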); conditions: DAMGO, Fluo4 calcium flux, at 10 µM; stronger effect = higher value
Sequence of Short transient receptor potential channel 4 (Mus musculus) (Q9QUQ5 whole entry, looked up): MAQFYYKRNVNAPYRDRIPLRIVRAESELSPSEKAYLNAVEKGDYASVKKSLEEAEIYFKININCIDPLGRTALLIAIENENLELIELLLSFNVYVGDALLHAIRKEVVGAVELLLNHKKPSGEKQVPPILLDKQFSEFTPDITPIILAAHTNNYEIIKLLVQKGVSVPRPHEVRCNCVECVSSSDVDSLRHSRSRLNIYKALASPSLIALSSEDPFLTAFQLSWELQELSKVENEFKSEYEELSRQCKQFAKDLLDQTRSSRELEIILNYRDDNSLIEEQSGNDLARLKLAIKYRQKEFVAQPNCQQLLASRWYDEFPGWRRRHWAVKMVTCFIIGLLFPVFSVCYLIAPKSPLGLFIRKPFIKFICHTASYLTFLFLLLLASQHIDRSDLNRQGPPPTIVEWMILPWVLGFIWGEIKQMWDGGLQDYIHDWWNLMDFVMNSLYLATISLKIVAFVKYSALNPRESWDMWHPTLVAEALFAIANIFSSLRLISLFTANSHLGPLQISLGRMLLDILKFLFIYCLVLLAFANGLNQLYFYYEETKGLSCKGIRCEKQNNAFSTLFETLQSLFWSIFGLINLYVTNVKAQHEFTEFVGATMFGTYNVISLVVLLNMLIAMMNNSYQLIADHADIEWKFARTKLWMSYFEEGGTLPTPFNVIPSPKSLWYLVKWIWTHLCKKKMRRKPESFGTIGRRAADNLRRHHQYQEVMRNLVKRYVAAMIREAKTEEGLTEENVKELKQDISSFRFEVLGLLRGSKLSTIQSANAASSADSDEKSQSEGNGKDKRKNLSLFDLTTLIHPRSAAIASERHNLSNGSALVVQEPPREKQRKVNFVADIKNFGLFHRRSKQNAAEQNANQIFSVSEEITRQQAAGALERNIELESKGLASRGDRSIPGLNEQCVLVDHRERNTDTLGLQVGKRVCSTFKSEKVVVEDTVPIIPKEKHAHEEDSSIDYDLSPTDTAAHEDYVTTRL

[6] = target: Short transient receptor potential channel 4 (Mus musculus) (UniProt Q9QUQ5); assay: inhibitors of mouse TRPC4 channel, confirmation, cell-based, second round, Fluo4, HEK293 TRPC4beta/mu-opioid, 1 µM (AID 2637;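 active = calcium signal ratio cut to more than 3 SD under the fully stimulated control mean yet still positive, in both repeats and the primary screen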;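 as to inhibition: percent of integrated ratio relative to wells lacking test compound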); conditions: Fluo4 calcium flux, DAMGO, at 1 µM; stronger effect = higher value
[7] = target: Short transient receptor potential channel 4 (Mus musculus) (UniProt Q9QUQ5); assay: mouse TRPC4 channel activators, dose response, cell-based, HEK293 TRPC4/mu-opioid, Fluo-4 calcium (AID 434937;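 active = primary screen activator hit with a dose response curve and TRPC4 channel activation at any tested dose; inactive = no activation, no dose response, or not a primary hit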)
[8] = target: Short transient receptor potential channel 4 (Mus musculus) (UniProt Q9QUQ5); assay: TRPC4 positive allosteric modulators, dose response, cell-based, HEK293 TRPC4/mu-opioid, Fluo-4 calcium, EC20 DAMGO (AID 434941;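 active = earlier screen potentiator hit that boosts the TRPC4 ion channel at some dose, with a dose response; inactive = no potentiation, no dose response, or not a prior hit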;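 also: calcium entry triggered by an EC20 dose of DAMGO at the co-expressed mu-opioid receptor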)
[9] = target: Short transient receptor potential channel 4 (Mus musculus) (UniProt Q9QUQ5); assay: mouse TRPC4 channel inhibitors, dose response, cell-based, HEK293 TRPC4/mu-opioid, Fluo-4 calcium (AID 434942)
[10] = target: Short transient receptor potential channel 6 (Mus musculus) (UniProt Q61143); assay: inhibition of mouse TRPC6 channel, confirmation, selectivity assay for TRPC4 inhibitor project, cell-based, HEK293, membrane potential dye, duplicate (AID 434948;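 active = active in primary screen and both duplicates, each dropping signal beyond three positive-control SD with fluorescence still positive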); conditions: HEK293 TRPC6, membrane potential dye fluorescence, at 10 µM, stimulated with maximal-effect acetylcholine; stronger effect = higher value
Sequence of Short transient receptor potential channel 6 (Mus musculus) (Q61143 whole entry, looked up): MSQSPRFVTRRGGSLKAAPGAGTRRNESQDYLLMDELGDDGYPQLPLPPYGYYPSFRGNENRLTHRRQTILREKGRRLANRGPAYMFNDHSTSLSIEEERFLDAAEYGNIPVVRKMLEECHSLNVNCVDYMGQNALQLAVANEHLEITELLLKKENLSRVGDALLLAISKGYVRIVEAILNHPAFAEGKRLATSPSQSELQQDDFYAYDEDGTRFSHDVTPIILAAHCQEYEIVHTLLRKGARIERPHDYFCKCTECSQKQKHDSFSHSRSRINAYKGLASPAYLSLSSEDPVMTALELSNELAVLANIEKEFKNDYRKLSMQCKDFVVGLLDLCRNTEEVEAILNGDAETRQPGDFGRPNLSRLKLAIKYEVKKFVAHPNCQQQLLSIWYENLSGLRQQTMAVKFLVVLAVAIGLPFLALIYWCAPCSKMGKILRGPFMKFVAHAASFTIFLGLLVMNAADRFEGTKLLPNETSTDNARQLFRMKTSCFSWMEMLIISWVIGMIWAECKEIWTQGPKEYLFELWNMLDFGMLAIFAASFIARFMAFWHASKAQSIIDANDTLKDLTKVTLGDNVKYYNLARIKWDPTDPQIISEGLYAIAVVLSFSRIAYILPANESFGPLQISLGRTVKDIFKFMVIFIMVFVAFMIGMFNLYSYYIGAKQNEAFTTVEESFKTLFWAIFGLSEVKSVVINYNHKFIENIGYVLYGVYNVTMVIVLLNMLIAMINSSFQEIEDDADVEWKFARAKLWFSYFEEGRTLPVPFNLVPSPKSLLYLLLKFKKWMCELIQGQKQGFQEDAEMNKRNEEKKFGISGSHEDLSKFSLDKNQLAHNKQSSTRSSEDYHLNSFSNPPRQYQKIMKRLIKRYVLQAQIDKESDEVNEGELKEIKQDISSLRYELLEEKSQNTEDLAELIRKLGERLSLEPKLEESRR

[11] = target: Short transient receptor potential channel 6 (Mus musculus) (UniProt Q61143); assay: activation of mouse TRPC6 channel, confirmation, selectivity assay for TRPC4 activator project, cell-based, HEK293, membrane potential dye, duplicate (AID 434950;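 active = membrane potential signal rise above negative control mean plus 3 SD in both duplicates, also active in the earlier TRPC4 screen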); conditions: HEK293 TRPC6, membrane potential fluorescence, at 10 µM; stronger effect = higher value
[12] = target: Short transient receptor potential channel 6 (Mus musculus) (UniProt Q61143); assay: TRPC6 potentiation by TRPC4 potentiator hits, confirmation, selectivity assay for TRPC4 potentiator project, HEK293 cells, membrane potential dye, duplicate (AID 434952;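 active = compound raising the membrane signal above positive-control mean plus 3 SD in both repeats, and a primary screen hit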); conditions: HEK293 TRPC6, membrane potential dye fluorescence, at 10 µM, maximal acetylcholine added after compound; stronger effect = higher value
[13] = target: Short transient receptor potential channel 4 (Mus musculus) (UniProt Q9QUQ5); assay: calcium flux activators in TRPC4/5HT1a cells, counter-screen for TRPC4 activator project, cell-based, second counter screen, HEK293 TRPC4/5HT1a, Fluo-4 (AID 434977;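 active = calcium signal rise above buffer-control mean plus 5 SD in both duplicates, and also a hit in the primary screen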); conditions: Fluo-4 calcium flux, at 10 µM; stronger effect = higher value
[14] = calcium flux inhibitors in TRPC4/5HT1a cells, confirmation, counter-screen for TRPC4 inhibitor project, cell-based, second counter screen, HEK293 TRPC4/5HT1a, Fluo-4 (AID 434978;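 active = primary screen active whose calcium signal fell more than 3 SD beyond the full-serotonin control mean in both duplicate plates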;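 as to outcome: serotonin given first at submaximal then at maximal dose after compound preincubation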); conditions: Fluo-4 calcium flux, at 10 µM, serotonin added to trigger calcium flux; stronger effect = higher value
[15] = tested on: TRPC4 (mouse), co-expressed with 5HT1a in HEK293; assay: calcium flux potentiators in TRPC4/5HT1a cells, confirmation, counter-screen for TRPC4 potentiator project, cell-based, second counter screen, HEK293 TRPC4/5HT1a, Fluo-4 (AID 434979;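 active = signal rise over 3 SD above mean of control wells given weak agonist, in both repeats and first screen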); conditions: Fluo-4 calcium flux, at 10 µM, serotonin added at its EC20 dose; stronger effect = higher value
[16] = calcium flux activation in mu-opioid HEK293 cells, confirmation, counter-screen for TRPC4 activator project, cell-based, HEK293 mu-opioid receptor line (AID 449723;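 active = hit in primary screen, with calcium signal over 5 SD above buffer well mean in both duplicates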;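 also: counter screen cells carry the mu-opioid receptor alone and lack TRPC4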); conditions: Fluo-4 calcium fluorescence, at 10 µM; stronger effect = higher value
[17] = calcium flux enhancement in mu-opioid HEK293 cells, confirmation, counter-screen for TRPC4 allosteric potentiator project, cell-based, HEK293 mu-opioid receptor line (AID 449724;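 active = calcium signal rise more than 3 SD above the low-dose agonist control mean, in both duplicate plates and the primary screen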); conditions: Fluo-4 calcium flux, at 10 µM, compound added before EC20 DAMGO stimulus; stronger effect = higher value

NCC(c1ccc(Cl)cc1Cl)c1c[nH]c2ccccc12 (stereo not drawn)
outcome [1]: inactive | outcome [2]: inactive | outcome [3]: inactive | outcome [4]: inactive | outcome [5]: inactive | outcome [6]: inactive | outcome [7]: inactive | outcome [8]: inactive | outcome [9]: inactive | outcome [10]: inactive | outcome [11]: inactive | outcome [12]: inactive | outcome [13]: inactive | outcome [14]: inactive | potentiation [15]: 18.9% (active) | outcome [16]: inactive | outcome [17]: inactive

COc1ccccc1N(C(=O)c1snc(C(N)=O)c1N)C(C(=O)NCc1ccccc1)c1ccc(O)cc1 (stereo not drawn)
outcome [1]: inactive | outcome [2]: inactive | outcome [3]: inactive | outcome [4]: inactive | inhibition [5]: 91% (active) | inhibition [6]: 51% (active) | outcome [7]: inactive | outcome [8]: inactive | outcome [9]: inactive | outcome [10]: inactive | outcome [11]: inactive | outcome [12]: inactive | outcome [13]: inactive | inhibition [14]: 26.4% (active) | outcome [15]: inactive | outcome [16]: inactive | outcome [17]: inactive

CC1(C)Cc2nc3oc4c(=O)n(CC(=O)Nc5ccccc5)cnc4c3cc2CO1
outcome [1]: inactive | outcome [2]: inactive | outcome [3]: inactive | outcome [4]: inactive | outcome [5]: inactive | outcome [6]: inactive | outcome [7]: inactive | outcome [8]: inactive | outcome [9]: inactive | outcome [10]: inactive | outcome [11]: inactive | outcome [12]: inactive | outcome [13]: inactive | outcome [14]: inactive | outcome [15]: inactive | outcome [16]: inactive | outcome [17]: inactive

COc1ccc(NC(C)=O)cc1NC(C)C(=O)Nc1cc(C(F)(F)F)ccc1N1CCOCC1 (stereo not drawn)
outcome [1]: inactive | outcome [2]: inactive | outcome [3]: inactive | outcome [4]: inactive | outcome [5]: inactive | outcome [6]: inactive | outcome [7]: inactive | outcome [8]: inactive | outcome [9]: inactive | outcome [10]: inactive | outcome [11]: inactive | outcome [12]: inactive | outcome [13]: inactive | outcome [14]: inactive | potentiation [15]: 14.5% (active) | outcome [16]: inactive | outcome [17]: inactive

Cc1ccc(C(=O)c2no[n+]([O-])c2C(=O)c2ccc(C)cc2)cc1
outcome [1]: inactive | outcome [2]: inactive | potentiation [3]: 23% (active) | potentiation [4]: 89% (active) | outcome [5]: inactive | outcome [6]: inactive | outcome [7]: inactive | outcome [8]: inactive | outcome [9]: inactive | outcome [10]: inactive | outcome [11]: inactive | outcome [12]: inactive | outcome [13]: inactive | outcome [14]: inactive | potentiation [15]: 59.9% (active) | outcome [16]: inactive | outcome [17]: inactive

CC(C)C(=O)N1CCN(c2ccccc2NC(=O)c2ccco2)CC1
outcome [1]: inactive | outcome [2]: inactive | outcome [3]: inactive | outcome [4]: inactive | inhibition [5]: 84% (active) | outcome [6]: inactive | outcome [7]: inactive | outcome [8]: inactive | outcome [9]: inactive | outcome [10]: inactive | outcome [11]: inactive | outcome [12]: inactive | outcome [13]: inactive | outcome [14]: inactive | outcome [15]: inactive | outcome [16]: inactive | outcome [17]: inactive

CCCCCCCCCCOC(=O)Cn1c(COc2ccccc2)[n+](C)c2ccccc21
outcome [1]: inactive | outcome [2]: inactive | outcome [3]: inactive | outcome [4]: inactive | outcome [5]: inactive | outcome [6]: inactive | outcome [7]: inactive | outcome [8]: inactive | outcome [9]: inactive | outcome [10]: inactive | outcome [11]: inactive | outcome [12]: inactive | outcome [13]: inactive | outcome [14]: inactive | outcome [15]: inactive | outcome [16]: inactive | outcome [17]: inactive

FC(F)(F)COc1nc(N2CCCCC2)nc(N2CCNCC2)n1
outcome [1]: inactive | outcome [2]: inactive | outcome [3]: inactive | outcome [4]: inactive | outcome [5]: inactive | outcome [6]: inactive | outcome [7]: inactive | outcome [8]: inactive | outcome [9]: inactive | outcome [10]: inactive | outcome [11]: inactive | outcome [12]: inactive | outcome [13]: inactive | outcome [14]: inactive | outcome [15]: inactive | outcome [16]: inactive | outcome [17]: inactive

c1ccc2c(c1)[nH]c1c(N3CCCC3)ncnc12
outcome [1]: inactive | outcome [2]: inactive | outcome [3]: inactive | outcome [4]: inactive | outcome [5]: inactive | outcome [6]: inactive | outcome [7]: inactive | outcome [8]: inactive | outcome [9]: inactive | outcome [10]: inactive | outcome [11]: inactive | outcome [12]: inactive | outcome [13]: inactive | outcome [14]: inactive | outcome [15]: inactive | outcome [16]: inactive | outcome [17]: inactive

O=C(NC1CC1)c1ccc2c(c1)N(Cc1ccc(Cl)cc1)CCS2
outcome [1]: inactive | outcome [2]: inactive | outcome [3]: inactive | outcome [4]: inactive | outcome [5]: inactive | outcome [6]: inactive | outcome [7]: inactive | outcome [8]: inactive | outcome [9]: inactive | outcome [10]: inactive | outcome [11]: inactive | outcome [12]: inactive | outcome [13]: inactive | outcome [14]: inactive | outcome [15]: inactive | outcome [16]: inactive | outcome [17]: inactive

CCCC1=C(C(=O)OCC)C(c2cc(Cl)cc(OC)c2OCC(=O)OCC)NC(=O)N1 (stereo not drawn)
outcome [1]: inactive | outcome [2]: inactive | outcome [3]: inactive | potentiation [4]: 22% (active) | outcome [5]: inactive | outcome [6]: inactive | outcome [7]: inactive | outcome [8]: inactive | outcome [9]: inactive | outcome [10]: inactive | outcome [11]: inactive | outcome [12]: inactive | outcome [13]: inactive | outcome [14]: inactive | potentiation [15]: 5.72% (active) | outcome [16]: inactive | outcome [17]: inactive

Cn1c(=O)c2c(nc(CN3CCc4ccccc4C3)n2Cc2cccc(Cl)c2)n(C)c1=O
outcome [1]: inactive | outcome [2]: inactive | potentiation [3]: 6% (active) | potentiation [4]: 45% (active) | outcome [5]: inactive | outcome [6]: inactive | outcome [7]: inactive | outcome [8]: inactive | outcome [9]: inactive | outcome [10]: inactive | outcome [11]: inactive | outcome [12]: inactive | outcome [13]: inactive | outcome [14]: inactive | potentiation [15]: 78.3% (active) | outcome [16]: inactive | outcome [17]: inactive

CN(C)CCCNc1nc(N)c([N+](=O)[O-])c(NCc2ccccc2)n1
outcome [1]: inactive | outcome [2]: inactive | outcome [3]: inactive | outcome [4]: inactive | outcome [5]: inactive | outcome [6]: inactive | outcome [7]: inactive | outcome [8]: inactive | outcome [9]: inactive | outcome [10]: inactive | outcome [11]: inactive | outcome [12]: inactive | outcome [13]: inactive | outcome [14]: inactive | outcome [15]: inactive | outcome [16]: inactive | outcome [17]: inactive

CCCCNC(=O)/C(C#N)=C/c1ccc(F)cc1F
outcome [1]: inactive | outcome [2]: inactive | outcome [3]: inactive | potentiation [4]: 9% (active) | outcome [5]: inactive | outcome [6]: inactive | outcome [7]: inactive | outcome [8]: inactive | outcome [9]: inactive | outcome [10]: inactive | outcome [11]: inactive | outcome [12]: inactive | outcome [13]: inactive | outcome [14]: inactive | outcome [15]: inactive | outcome [16]: inactive | outcome [17]: inactive
